According to PubChem BioAssay (NCATS):
Records with an inconclusive call do not appear. Calls of active or inactive are those of the source. The call rests on the fitted dose curve; in most records, active means well fitted curve in the direction sought with a large enough effect; inconclusive means small, poorly fitted or top-dose-only effect, or another doubt; inactive means no such curve, though single readings can be large; an effect the other way counts as inactive or inconclusive.

Key:
[1] = Cell Viability - LYMP2-004 (AID 966); further: nearly all actives have a fitted effect of over 65% in size
How it was run: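 Cells seeded 2500/well, rested 5 hr at 37 C, dosed across a concentration series, incubated 24 hr at 37 C, then CellTiter-Glo added for 30 min at room temperature and luminescence read. Hill fitting gave AC50.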

[2] = Cell Viability - LYMP2-005 (AID 967); further: series mostly up to about 92 µM
How it was run: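 LYMP2-005 human lymphoblastoid cells (2500/well) were treated with compounds for 24 h at 37 C. Intracellular ATP was then measured by CellTiter-Glo luminescence after 30 min at room temperature. AC50 values came from Hill-equation fits of qHTS concentration-response data.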

[3] = Cell Viability - LYMP2-009 (AID 968); further: series mostly up to about 92 µM; nearly all actives have a fitted effect of over 55% in size
[4] = Cell Viability - LYMP2-011 (AID 969); further: nearly all actives have a fitted effect of over 60% in size
How it was run: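 2500 cells/well, 5 hr 37 C; compound added, 24 hr 37 C; CellTiter-Glo 30 min RT; luminescence. qHTS concentration-response, Hill-equation AC50. Tetraoctylammonium bromide positive control.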

[5] = Cell Viability - LYMP2-013 (AID 970); further: series mostly up to about 92 µM; nearly all actives have a fitted effect of over 55% in size
How it was run: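 qHTS; 2500 lymphoblastoid cells/well; 5 hr 37 C settle; cpd 24 hr 37 C; CellTiter-Glo, 30 min RT; luminescence. AC50 = Hill fit.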

[6] = Cell Viability - LYMP2-015 (AID 971); further: nearly all actives have a fitted effect of over 55% in size
How it was run: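 Luminescent ATP read-out (CellTiter-Glo) served as the viability measure after lymphoblastoid cells were exposed to compounds for 24 hours at 37 C. Concentration-response data were fitted with the Hill equation to give AC50.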

[7] = Cell Viability - LYMP2-017 (AID 972); further: series mostly up to about 92 µM; nearly all actives have a fitted effect of over 55% in size
How it was run: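 2500 cells/well, 5 h 37 C; cpd 24 h 37 C in complete medium; CellTiter-Glo, 30 min RT; luminescence (ATP). AC50 via Hill fit, qHTS.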

[8] = Cell Viability - LYMP2-019 (AID 973); further: nearly all actives have a fitted effect of over 55% in size
How it was run: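 Luminescent ATP read-out (CellTiter-Glo, 30 min room temperature) served as the viability measure after 24 hr treatment of lymphoblastoid cells at 37 C. Concentration-response data were fitted to the Hill equation for AC50.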

[9] = Cell Viability - LYMP2-021 (AID 974)
How it was run: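 Plate 2500 lymphoblastoid cells per well and incubate 5 hr at 37 C. Add compounds over a concentration range and incubate 24 hr at 37 C. Add CellTiter-Glo, wait 30 min at room temperature, read luminescence.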

[10] = Cell Viability - LYMP2-023 (AID 975)
How it was run: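 2500 cells/well, 5 hr 37 C; cpd 24 hr 37 C; CellTiter-Glo, 30 min RT; luminescence. qHTS conc-response, Hill fit -> AC50. Pos ctrl tetraoctylammonium bromide.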

Measured: Potency

CC(C)CO
inactive: all assays above

CC(O)CC(C)O (stereo not drawn)
inactive: all assays above

c1ccc2n[nH]nc2c1
inactive: all assays above

Nc1ccccc1S(=O)(=O)O
inactive: all assays above

CC(=O)Nc1cccc(N)c1
not listed: [5]
inactive: all other assays above

CC(C)Cc1nccs1
not listed: [7]
inactive: all other assays above
